This is a sample that favours compounds with a hit; in the whole collection about 7.2% have one here.
FMDV inh – High Throughput Screening for Foot and Mouth Disease Virus Antivirals. FMDV antiviral cell-based qHTS. Potency, µM (titrated, usually from 57.9 µM), inactives show top-dose activity change, negative = inhibition, hits mostly inhibitors. actives 1.2% (n = 410,000). AID 1159524, 2015; calls by dose curve; tested in HEK293T cells; also: read-out not given here; nearly all actives have a fitted effect of over 45% in size
RE007 growth inh – qHTS Assay for Inhibitors of the HIV-1 protein Vpr | Potency, µM (titrated, usually from 92.2 µM), for inactives: at the top dose activity change, negative = less growth, hits mostly inhibitors | S. pombe RE007 Vpr strain, BacTiter-Glo ATP luminescence, 24 h | actives 0.21% (n = 360,000); active = well fitted falling curve with a large enough effect; inconclusive = small, poorly fitted or top-dose-only effect; inactive = no such curve, though single readings can be large or run the other way; also: nearly all actives have a fitted effect of over 50% in size
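Fission yeast strain RE007, carrying one chromosomally integrated HIV-1 vpr copy, was seeded at OD 0.01 in PMG+AL medium with 23 nL pinned compound. After 24 h at 30 °C and 99% humidity, viability was read by BacTiter-Glo luminescence.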
Marburg entry inh – qHTS for inhibitors of binding or entry into cells for Marburg Virus; AID 540276, 2011; actives 1.8% (n = 300,000); Potency, µM (titrated, usually from 37.8 µM), inactives show at the top dose activity change, negative = inhibition, usual class: inhibitors; Marburg virus pseudotyped entry inhibition, cell reporter; calls by dose curve; tested in HEK293 cells
Sm TGR block – qHTS Assay for the Inhibitors of Schistosoma Mansoni Peroxiredoxins; Schistosoma mansoni thioredoxin glutathione reductase (TGR), Q962Y6; purified TGR, DTNB reduction, TNB absorbance 405 nm; Potency, µM (titrated, usually from 114 µM), for the others: at the highest dose activity change, negative = inhibition, usual class: inhibitors; actives 3% (n = 360,000); AID 485364, 2010; also: nearly all actives have a fitted effect of over 60% in size
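Kinetic colorimetric format: TGR-catalysed, NADPH-driven DTNB reduction monitored via TNB absorbance. Enzyme dispensed at 20 nM; compound exposure 15 min at room temperature before reaction start.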
HCV inh – qHTS Assay for Inhibitors of Hepatitis C Virus (HCV) | Huh7.5.1 HCVcc-Cre infection, luciferase reporter, 44 h | Potency, µM (top dose mostly 41.8 µM), inactives show at the top dose activity change, negative = inhibition, actives largely listed as inhibitors | actives 3.4% (n = 340,000)
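Infectious HCV cell culture screen: compound-treated cells (1,000/well, pre-plated 4 h) are infected with HCVcc-Cre at roughly 0.5 moi and grown 44 h. Infection is quantified by luciferase signal after 15 min substrate incubation at room temperature.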
LASV entry inh – qHTS for Inhibitors of binding or entry into cells for Lassa Virus | Lassa virus pseudotype entry inhibition, cell reporter | Potency, µM (series often up to 37.9 µM), for the others: at the highest dose activity change, negative = inhibition, usual class: inhibitors | actives 1.2% (n = 300,000); calls by dose curve; tested in HEK293 cells; also: nearly all actives have a fitted effect of over 50% in size
Starred values were filed as active, the others as inactive; ? = inconclusive; . = not tested or not shown; [ ] = remark or other dose. Unless noted, calls follow the shape of the dose curve; as a rule, active = well fitted curve in the direction sought with a large enough effect; inconclusive = small, poorly fitted or top-dose-only effect, or another doubt; inactive = no such curve, though single readings can be large; an effect the other way counts as inactive or inconclusive. % is scaled to controls: 0 for no effect and ±100 for the full control effect; potency is read from the fitted curve at half-maximal effect.

SMILES | FMDV inh | RE007 growth inh | Marburg entry inh | Sm TGR block | HCV inh | LASV entry inh
CC(=O)c1ccccc1Oc1nc(CN2CCOCC2)nc2scc(-c3cccs3)c12 | ? | 16% | 18% | 45µM* | 10% | -15%
Nc1nc(SCc2ccccc2)c2[nH]cnc2n1 | -3% | 5% | . | 6% | 9% | .
COC(=O)c1cc(S(=O)(=O)N2CCN(c3ccccc3)CC2)c[nH]1 | 0% | -10% | . | 5% | 1% | .
O=C(NCCNC(=O)c1ccccc1)c1ccccc1 | -3% | -9% | . | -1% | 6% | .
Cc1ccc(S(=O)(=O)N2CCN(c3ncnc4scc(-c5ccccc5)c34)CC2)cc1 | -5% | 13% | ? | . | ? | 11µM*
C(=C\c1ccccc1)/CN1CCN(C(CCc2ccccc2)c2nnnn2C2CCCCC2)CC1 (configuration not stated) | 0% | -22% | . | . | . | .
COc1ccc(S(=O)(=O)N2CCCC(C(=O)Nc3cccnc3)C2)cc1Cl (configuration not stated) | 25µM* | -14% | ? | -21% | ? | -7%
O=C1c2ccccc2C(O)(Cc2ccccc2)N1Cc1ccco1 (configuration not stated) | . | 11% | -2% | 45µM* | 6% | 18%
Cc1noc(-c2ccc(Cl)cc2)c1C(=O)O/N=C(\N)c1ccc(C(C)(C)C)cc1 | 25µM* | -28% | ? | 10% | ? | ?
CC12CCC(C(N)C1=O)C2(C)C (configuration not stated) | -15% | 0% | -1% | . | 16% | -22%
O=c1oc2ccccc2c2c1C1O[C@](c3ccsc3)(Cc3ccccc31)O2 | . | . | . | 11µM* | . | .
CCN(CC(O)COCc1ccc(Cl)cc1)C1CCCCC1 (configuration not stated) | -23% | -11% | ? | -1% | ? | -47%
Cc1ccc(CNC(=O)c2ccc(CS(=O)(=O)Cc3ccc(F)cc3)o2)cc1 | -29% | . | . | -9% | . | -14%[46.1 µM]
C=CCn1c(=S)[nH]c2scc(-c3ccc(C)o3)c2c1=O | 1% | 11% | -27%[46.1 µM] | 35µM* | 25% | 25%
CCOC(=O)c1sc(N)c(C(=O)Nc2ccccc2OC)c1C | -17% | -9% | ? | 4% | -29% | 2.5µM*
Cc1ccc2c(CN(Cc3ccccc3)Cc3ccccc3)cc(=O)oc2c1 | -24% | 8% | ? | . | . | .
COCOc1c2c(c(OCOC)c3c(OCOC)cccc13)C(=NNS(C)(=O)=O)C1=C2CCCC1 | . | . | 1%[14.2 µM] | . | . | .
CC(NC(=O)c1ccco1)C(=O)N1CC=C(c2ccccc2)CC1 (configuration not stated) | -20% | 1% | . | . | 3% | .
COC(=O)C1=C(C)N(Cc2ccccc2)C(=O)NC1c1ccco1 (configuration not stated) | . | . | 13%[14.2 µM] | . | . | .
Cc1ccc(OCC(=O)Nc2cccc(-c3nc4ccccc4s3)c2)cc1 | 21% | . | 27%[46.1 µM] | 4% | . | 13%[46.1 µM]
CCN(CC)S(=O)(=O)c1ccc2nc(NC(=O)c3cccnc3)sc2c1 | -9% | . | . | -12% | . | 6%[46.1 µM]
Cc1ccc(CS(=O)(=O)c2ccc(C(=O)N3CCCCC3)cc2[N+](=O)[O-])cc1 | ? | 22% | ? | 18µM* | -9% | -35%
COc1ccc(-n2c(O)c(/C=C3\C=Nc4ccc(Br)cc43)c(=O)[nH]c2=O)cc1 | 16µM* | 14% | -5%[46.1 µM] | ? | 4% | 19%
COCCCOc1cc(NCc2ccccc2)c2ncn(C(C)C)c2c1 | -13% | -17% | . | . | ? | .
COc1cc(=O)n2c(c1C(=O)N(C)Cc1nonc1C)CCN(C(=O)c1ccc(C)c(C)c1)CC2 | 22% | . | . | . | . | .
SMILES | FMDV inh | RE007 growth inh | Marburg entry inh | Sm TGR block | HCV inh | LASV entry inh
Cc1ccccc1OCC(=O)N/N=C/c1cccc(Oc2ccc([N+](=O)[O-])cc2[N+](=O)[O-])c1 | 0% | -2% | ? | -11% | 11µM* | ?
CSc1ccc(CNC(=O)Cn2nc(N3CCN(c4ccccc4)CC3)ccc2=O)cc1 | ? | . | . | -3% | . | -6%[46.1 µM]
Cc1cccc(NC(=O)c2cc3c(=O)n(Cc4ccco4)ccc3nc2C)c1 | -15% | . | . | 0% | . | -16%[46.1 µM]
Fc1ccc(N/N=C/c2ccncc2)c(F)c1 | 25% | 119% | 33% | -7% | 2% | 1%
COc1ccc(C2=CC(c3ccco3)n3ncnc3N2)cc1 (configuration not stated) | -10% | -17% | 0%[46.1 µM] | 10µM* | -10% | -8%[46.1 µM]
CC1CCCC(C)N1C(=O)COC(=O)/C=C/c1ccc(Br)o1 (configuration not stated) | 19% | -14% | 20% | . | 8% | 0%
O=c1c(Cl)c(Cl)cnn1Cc1ccccc1Cl | 25µM* | 2% | 6.5µM* | 13µM* | 2.8µM* | 13µM*
CCC(=O)OC1(C)C(=O)C2=COC(c3ccc(OC)cc3)=CC2=C(Br)C1=O (configuration not stated) | 8% | ? | . | 11µM* | 19% | .
CC(C)N1CCc2c(sc(NC(=O)c3cc(-c4cccs4)nc4ccccc34)c2C(N)=O)C1 | ? | 14% | ? | -11% | 10µM* | ?
COc1cc(C)c(NC(=O)COc2cccc3c2OC(C)(C)C3)cc1OC | ? | -2% | . | 1% | 10µM* | .
O=C(Nc1ccc(Cl)c([N+](=O)[O-])c1)c1ccc(NCCCN2CCOCC2)c([N+](=O)[O-])c1 | 8% | -3% | 6.5µM* | -9% | 2.2µM* | -2%
CCOC(=O)N(O)c1ccc(C=Cc2ccccc2)cc1 | 15% | 16% | 1.3µM* | . | 4µM* | 0.63µM*
CC(C)(NS(=O)(=O)OCC(Cl)(Cl)Cl)c1ccccc1 | 11% | 9% | . | -6% | 6% | .
CCc1ccc(-c2nc(CSCC(=O)N3CCN(c4ccc(F)cc4)CC3)c(C)o2)cc1 | ? | . | 7%[46.1 µM] | -1% | . | 21%[46.1 µM]
COCC(=O)N1CCC2(CC1)CN(c1ccc(-c3ccccc3)cc1)C2 | -29% | . | . | . | . | .
Cc1cc(N2CCN(C)CC2)nc2ccc(NC(=O)CCC(=O)N3CCN(c4ccc([N+](=O)[O-])cc4)CC3)cc12 | -17% | -28% | ? | -8% | 11µM* | -7%[46.1 µM]
C=C1C(=O)[C@@]23[C@H](O)C[C@@H]4C(C)(C)CC[C@H](O)[C@@]4(C)[C@@H]2CC[C@@H]1[C@H]3O | ? | 3% | ? | 20µM* | ? | 10µM*
COc1ccc([C@H]2N[C@]3(CCCN(Cc4ccc(F)cc4)C3=O)[C@H]3C(=O)N(Cc4ccccc4)C(=O)[C@@H]23)cc1 | -10% | 5% | . | . | . | .
CN1C(=O)C(C)(C)c2cc(S(=O)(=O)NCc3ccc(C(=O)Nc4ccc(Cl)cc4)cc3)ccc21 | 32µM* | . | . | -4% | . | ?
